In PubChem BioAssay AID1529 (NMMLSC, 2009):
Out of some 290,000 compounds screened, about 4,200 (1.4%) were called active. For the sample, actives were picked, then their nearest neighbours and some compounds at random. A number with no mark means an inactive call.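 How the source made its calls: active means binding response more than 3 SD above or below the average of its plate-row segment, actives on both sides; inconclusive means wells at one plate position flagged as instrument error; inactive means the rest.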

The molecules below were run against Mitogen-activated protein kinase kinase kinase 3 (Homo sapiens) (UniProt Q99759) (assay: compounds raising or lowering MEK5 association with MEKK3 PB1 – biochemical, wildtype MEKK3, multiplex bead flow cytometry, Alexa488-MEK5, primary screen (AID 1529;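 further: Alexa488 bead fluorescence after subtracting the streptavidin-only scavenger bead signal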)). Settings: bead-based flow cytometry, Alexa488-MEK5 binding to MEKK3; at 10 µM; actives lie on both sides; 0 = blocked by unlabeled MEK5, 100 = vehicle.
Mitogen-activated protein kinase kinase kinase 3 (Homo sapiens), sequence (Q99759 whole entry, looked up): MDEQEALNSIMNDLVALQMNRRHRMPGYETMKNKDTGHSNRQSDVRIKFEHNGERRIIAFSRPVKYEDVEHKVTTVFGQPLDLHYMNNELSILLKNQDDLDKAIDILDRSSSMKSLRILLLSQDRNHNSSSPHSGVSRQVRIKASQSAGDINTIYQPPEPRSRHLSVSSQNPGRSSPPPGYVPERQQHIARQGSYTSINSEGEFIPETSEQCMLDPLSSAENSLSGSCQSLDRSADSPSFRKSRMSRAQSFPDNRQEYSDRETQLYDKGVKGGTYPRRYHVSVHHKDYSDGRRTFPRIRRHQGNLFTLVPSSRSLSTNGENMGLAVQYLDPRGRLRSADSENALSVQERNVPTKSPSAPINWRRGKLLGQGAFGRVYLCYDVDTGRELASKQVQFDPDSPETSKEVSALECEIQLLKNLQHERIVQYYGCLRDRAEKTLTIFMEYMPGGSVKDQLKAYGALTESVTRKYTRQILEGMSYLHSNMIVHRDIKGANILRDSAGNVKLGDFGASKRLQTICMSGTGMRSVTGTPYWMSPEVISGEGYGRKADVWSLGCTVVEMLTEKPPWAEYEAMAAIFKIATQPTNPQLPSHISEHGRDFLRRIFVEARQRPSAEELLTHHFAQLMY

Row | SMILES | binding response (% of control)
1 | Cc1ccc(OCC(=O)Nc2ccc3oc(=O)ccc3c2)cc1C | 102%
2 | COC(=O)c1cccc(N(CC(=O)NCC2CCCO2)C(=O)CCC(=O)Nc2cc(C)on2)c1 (stereo not drawn) | 103%
3 | COc1ccc(C(=O)Cc2cnn(-c3ccccc3)c2)c(O)c1 | 101%
4 | COC(=O)c1c(NC(=O)COC(=O)[C@@H](NS(=O)(=O)c2ccccc2)C(C)C)sc2c1CCC2 | 2% [inhibitor] (active)
5 | COc1ccc(C(=O)NNC(=S)NC(=O)c2ccccc2)cc1 | 101%
6 | Cc1[nH][nH]c(=O)c1C(c1ccc2c(c1)OCO2)c1c(C)[nH][nH]c1=O | 102%
7 | Cc1onc(-c2ccccc2Cl)c1C(=O)OCC(=O)c1ccccc1 | 1% [inhibitor] (active)
8 | CCOC(=O)c1cc(S(=O)(=O)NCCc2ccc(OC)c(OC)c2)cn1C | 100%
9 | CC(C)(C)NC(=O)Cn1cnc2cc([N+](=O)[O-])ccc2c1=O | 95%
10 | COc1cc(OC)c(C(=S)N2CCCC2)cc1OC | 104%
11 | C=C(C)CNC(=O)c1ccc(OC2CCN(C(=O)COC)CC2)cc1 | 105%
12 | COC(=O)C1(CCSC)NC(c2ccc(OC)cc2OC)C2C(=O)N(c3cccc(C(C)=O)c3)C(=O)C21 (stereo not drawn) | 101%
13 | O=C(NCc1ccccc1Cl)c1csc2c1CCCCC2 | 96%
14 | O=C(CCn1nnc2ccccc2c1=O)N[C@@H](Cc1c[nH]c2ccccc12)C(=O)O | 98%
15 | Cn1c(=O)c2c(nc(NCCc3ccccc3)n2Cc2ccccc2)n(C)c1=O | 96%
16 | O=C(Nc1c2c(nn1-c1cccc(Cl)c1)CS(=O)(=O)C2)c1cccs1 | 82%
17 | CCC1Oc2ccccc2N(CC(=O)NCCCN2CCN(CC)CC2)C1=O (stereo not drawn) | 105%
18 | Cc1cccc(CSc2nc3c(c(=O)n2C)SCC3)c1 | 100%
19 | CCOc1ccccc1C1C(C(=O)OC)=CN(C)C=C1C(=O)OC | 102%
20 | c1ccc(-c2cnc(CN3CCN(c4ccccc4)CC3)o2)cc1 | 101%
21 | COC(=O)c1ccc(C(=O)OC)c(NC(=S)N2CCN(c3ccc(F)cc3)CC2)c1 | 97%

Row | SMILES | binding response (% of control)
22 | CCNc1ccc(C(=O)OCC(=O)N2c3ccccc3NC(=O)C2(C)C)cc1[N+](=O)[O-] | 99%
23 | COc1ccccc1N=Cc1c(O)c2ccccc2oc1=O | 121%
24 | CCN1CCN(c2nc(Nc3cc(OC)ccc3OC)nc(Nc3cc(OC)ccc3OC)n2)CC1 | 37% [inhibitor] (active)
25 | CC(C)(C)OC(=O)NNc1c2ccccc2nc2ccccc12 | 91%
26 | C#CCNC(=O)[C@H](Cc1ccc(C(=O)c2ccccc2)cc1)NC(=O)OC(C)(C)C | 101%
27 | Cc1c(S(=O)(=O)NCc2ccccc2)c(=O)n(C)c(=O)n1C | 131% (active)
28 | COc1ccc(S(=O)(=O)N2CCOCC2)cc1C(=O)NC1CCCCC1 | 103%
29 | O=C(Cc1cccs1)N/N=C/c1ccc(OCc2ccccc2)cc1 | 129% (active)
30 | CCc1nnc(NC(=O)c2c(O)c3c([nH]c2=O)CCCC3)s1 | 105%
31 | O=C1CCN(CCCc2ccccc2)CCN1CCO | 101%
32 | Cc1nc2nc[nH]n2c(=O)c1C/C=C/c1ccccc1 | 84%
33 | CCOC(=O)C1CCN(C(=O)CN2C(=O)c3cccnc3Oc3ccc(C)cc32)CC1 | 103%
34 | CC1CN(C(=S)Nc2cccc(F)c2)CC(C)O1 (stereo not drawn) | 105%
35 | COc1ccc(-c2noc(CNC(=O)C(C)Oc3ccccc3)n2)cc1 (stereo not drawn) | 99%
36 | CC1=NN(C(=O)CCc2ccccc2O)C(O)(C(F)(F)F)C1 (stereo not drawn) | 90%
37 | COc1ccccc1CN1CCCC(N2CCN(c3ccc(F)cc3)CC2)C1 (stereo not drawn) | 104%
38 | O=C(c1cnn(-c2ccc(Cl)cc2)c1)c1ccccc1O | 129% (active)
39 | CCNC(=O)CSc1nc(-c2ccccc2)cs1 | 132% (active)
40 | CCOc1ccc(NC(=O)C/C(C)=N/NC(=O)Cc2cccs2)cc1 | 99%
41 | O=C(NCCCN1CCCCC1)C1CCCN(c2ncnc3c2nc2n3CCCCC2)C1 (stereo not drawn) | 94%
42 | CC(C)(C)NC(=O)c1cccc(NC(=O)Cc2ccc(Br)cc2)c1 | 163% (active)

Row | SMILES | binding response (% of control)
43 | Cc1cc2cc(CNC(=O)c3ccc(S(=O)(=O)N4CCOCC4)cc3)ccc2[nH]1 | 94%
44 | C=CCn1c(C(C)NC(=O)CC)nc2ccccc21 (stereo not drawn) | 94%
45 | COC(C[C@@H](O)C[C@@H](O)[C@H](C)OCc1ccccc1)OC | 101%
46 | CC1=C(N2CCN(c3ncccn3)CC2)CCC1=O | 103%
47 | CCCCc1ccc(NC(=S)NCCCN2CCOCC2)cc1 | 93%
48 | CN(C)CCOCCOc1ccc(Cl)c2ccccc12 | 78%
49 | COc1ccc(NC(=O)Cn2nnc(C(=O)NCCc3ccc(OC)c(OC)c3)c2N)cc1 | 2% [inhibitor] (active)
50 | COc1ccc(-c2[nH]ncc2CN(C)Cc2cc(C)[nH]n2)c(F)c1 | 102%
51 | CCCc1cc(=S)n2c([nH]c3ccccc32)c1C#N | 1% [inhibitor] (active)
52 | CCOC(=O)CNC(=O)CSc1nnc(COc2ccc(Cl)cc2)n1CC | 96%
53 | Cc1cc(-c2csc(N)n2)c(C)n1Cc1ccccc1 | 91%
54 | O=C(Nc1cccc2ncccc12)c1ccc(-c2ccc(Cl)cc2Cl)o1 | 102%
55 | OCCNc1nc(Nc2ccc(Cl)c(Cl)c2)nc2ccccc12 | 111%
56 | CC(C)CN(Cc1c(O)ccc2c(=O)c(-c3ccccc3)coc12)CC(C)C | 102%
57 | O=C(CC(c1ccccc1)c1ccccc1)NCC(O)c1ccc([N+](=O)[O-])cc1 (stereo not drawn) | 101%
58 | NC(=O)c1c(NC(=O)c2ccccc2)sc2c1CCCC2 | 102%
59 | COc1ccc(S(=O)(=O)N2CCN(C(=O)N(C)C)C2C)cc1 (stereo not drawn) | 102%
60 | COc1ccc(C2CC(=O)Nc3cc(C)c(C)cc32)c(OC)c1OC (stereo not drawn) | 0% [inhibitor] (active)
61 | C=CCN(CC=C)S(=O)(=O)c1ccc(C(=O)Nc2nc3c(s2)CCc2ccccc2-3)cc1 | 100%
62 | Cc1ccc(S(=O)(=O)N2CCC3(CC2)OCCO3)c(C)c1 | 101%
63 | CCOCCCN(C)C1CCN(C(=O)c2oc3ccccc3c2NC(=O)Cc2cccc([N+](=O)[O-])c2)CC1 | 99%
